AI-2 QS mod: modulates the Vibrio harveyi AI-2 quorum sensing system | Vibrio harveyi JMH597 AI-2 luminescence/OD600 ratio, 9 h; stronger effect = lower value; strain lacks LuxN and CqsS sensors; 0 = neutral-control median | activity change, % at 7.5 µM | actives 0.4% (n = 300,000) | AID 2094; in the data active = activity change below about -75%, passing the limit was not always enough;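 also: luminescence divided by OD600 gain over 9 h not by final OD600 alone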
HIF activator: HIF pathway transcriptional activation | U2OS HRE-luciferase reporter, luminescence; normalized: DMSO 0%, desferrioxamine 100% | activation, % at 7.5 µM (by protocol) | actives 0.32% (n = 300,000) | AID 1910;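 active = mean activation of at least 10% of the iron chelator positive control signal, with at least half of replicates also reaching 10%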
ALR inh: inhibitors of human sulfhydryl oxidase ALR; P55789; purified ALR, DTT oxidation, H2O2 HRP-luminol luminescence; inhibition, % (no concentration beside the values); actives 3.8% (n = 290,000);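 active = mean replicate inhibition above about 79%, with every replicate also reaching it, limit read from the data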
Target sequence (P55789 whole entry, looked up): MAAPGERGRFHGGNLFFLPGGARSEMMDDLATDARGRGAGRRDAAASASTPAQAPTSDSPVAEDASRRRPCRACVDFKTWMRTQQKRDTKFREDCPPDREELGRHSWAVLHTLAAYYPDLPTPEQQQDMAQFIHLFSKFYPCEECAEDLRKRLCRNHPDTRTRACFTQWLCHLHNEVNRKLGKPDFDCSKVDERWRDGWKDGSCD
SUMO Mot1 rescue: inhibitors of SUMOylation pathway: yeast Mot1-301 growth rescue; S. cerevisiae Mot1-301 growth rescue, ATP luminescence, 38.5C; percent above DMSO median, 100 means doubled; growth rescue, % at 18.8 µM; actives 1% (n = 320,000); AID 2716;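 active = every valid replicate shows activation above 250% relative to neutral control wells; inactive = the rest, any valid replicate at or below 250%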;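 also: OY570 slx delta 5 strain wells were the positive control but not used for scaling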
An asterisk follows results filed as active; ? = inconclusive; . = not tested or not shown. Shown are actives, neighbours in structure and some others; about 4.8% of the full set was active somewhere.

SMILES	AI-2 QS mod	HIF activator	ALR inh	SUMO Mot1 rescue
CC1(C)CC(=O)C2=C(C1)OC1=C(C(=O)CC(C)(C)C1)C2c1ccc(O)c([N+](=O)[O-])c1	11.7	0.7	-5.3	-16.0
Cc1ccc(-c2nc(CS(=O)CC(=O)NCCN3CCCC3)c(C)o2)cc1 (stereo unspecified)	9.2	-0.4	98.8*	1.5
Cc1ccc(-c2nc(CS(=O)CC(=O)NCCN3CCOCC3)c(C)o2)cc1 (stereo unspecified)	0.5	0.1	99.3*	5.5
COc1ccc(C(=O)N/N=C/c2ccc(N3CCOCC3)s2)cc1OC	.	.	93.1*	95.0
O=C(NC(O)C(=O)c1ccc(F)cc1)c1ccc(F)cc1 (stereo unspecified)	7.3	0.8	-5.3	-8.1
Cc1ccccc1-c1nc(CS(=O)CC(=O)NCCN2CCOCC2)c(C)o1 (stereo unspecified)	13.0	0.2	99.2*	-3.8
CC[C@@H]1[C@H]2CCCC(=O)N3CC[C@@H](C[C@@H]1OC(=O)Nc1ccccc1)[C@@H]23	13.1	-0.1	-1.7	-11.4
COCCNC(=O)CN1C(=O)NC(c2ccccc2)(c2ccccc2)C1=O	-7.4	-0.1	.	-10.3
COc1ccc(O)c(CN2CCC(n3nccc3NC(=O)C3CCCC3)CC2)c1	29.2	-0.2	-6.6	0.0
O=C(N/N=C/c1ccc(N2CCOCC2)s1)c1ccccc1Cl	13.4	1.1	87.6*	11.7
CCOC(=S)SCC(=O)Nc1nc(C)c(C)s1	-1.4	0.0	98.4*	.
O=C1c2ccccc2NC(c2ccc(-c3ccc(F)cc3)o2)N1O (stereo unspecified)	.	.	48.5	13.3
Cc1ccc(C(C)C)c(OCc2ccc(C(=O)N/N=C/c3cccc(O)c3O)cc2)c1	178.7	70.0*	-0.9	2.1
CC(=O)c1ccc2noc(-c3ccc(Cl)cc3)c2c1	3.5	-0.3	3.2	5.4
CC(=O)NS(=O)(=O)c1ccc(NC(=O)c2ccc(Cl)cc2[N+](=O)[O-])cc1	22.5	0.1	-7.6	-16.3
O=S(=O)(Nc1ccc(O)c(NS(=O)(=O)c2ccccc2)c1)c1ccccc1	-2.3	-0.4	86.7*	-5.9
Nc1ccc(NS(=O)(=O)c2ccccc2)cc1	25.0	-0.1	99.8*	457.9
Cc1ccc2nc(/C(C#N)=C/c3ccc(O)c(O)c3)[nH]c2c1	-1.8	3.1	89.0*	-9.2
Cc1ccc(NCc2nc3ccccc3n2C)cc1C	24.6	-3.3	98.2*	2.0
COc1cc(C2C3=C(CCCC3=O)Nc3[nH]n(-c4ccccc4)c(=O)c32)ccc1O (stereo unspecified)	.	.	99.9*	-13.4
Cc1ccc(-c2nc(CS(=O)CC(=O)NCCN(CC(C)C)CC(C)C)c(C)o2)cc1 (stereo unspecified)	26.8	-0.2	99.2*	-18.4
CN1/C(=C/C(=O)c2nc(S(C)(=O)=O)ncc2Cl)C(C)(C)c2ccccc21	7.0	.	97.8*	-14.8
COc1cccc(NC(=O)COC(=O)c2cc(=O)c3ccccc3o2)c1	.	.	-5.7	-2.0
CCOC(=O)N1CCN(C(=O)Cc2ccccc2OC)CC1	12.6	-0.5	-12.5	243.9
CC(C)/C(=N\NS(=O)(=O)c1ccc(Br)cc1)c1cccs1	4.0	-0.2	79.8*	39.0
SMILES	AI-2 QS mod	HIF activator	ALR inh	SUMO Mot1 rescue
Cn1ccc(C(=O)OCC(=O)Nc2ccccc2Cl)n1	17.3	1.5	.	.
CCCC1=Nc2cc(C(=O)N3CCN(c4ccccn4)CC3)ccc2Sc2ccc(C)cc21	17.6	-0.3	-2.7	2.8
O=C(Nc1ccc(NC(=O)c2ccco2)cc1)c1ccco1	10.0	2.7	-14.0	9.7
CC(=O)Nc1ncc(N=Nc2cccc(C(F)(F)F)c2)s1	16.8	1.1	2.3	6.7
O=S(=O)(c1cccc(-c2csc(-c3cccnc3)n2)c1)N1CCCCC1	4.6	-0.1	97.9*	-3.8
CN(C)c1ccc(NC(=O)C2C3C=CC(C3)C2C(=O)O)cc1 (stereo unspecified)	9.8	-28.7	99.2*	-24.4
O=[N+]([O-])c1cccc(CN2C[C@@]34C=C[C@@H](C[C@@H]3S2(=O)=O)O4)c1	0.0	0.6	96.0*	65.0
COc1cc(C(=S)N(C)C)ccc1O	.	.	92.1*	174.5
O=C(CN1C(=O)c2ccccc2C1=O)Nc1ccccc1	-60.3	-0.6	1.0	51.4
O=C(N/N=C/c1cc(Cl)ccc1O)c1ccncc1	?	26.5*	.	6.1
Nc1nc2c(nc(SCc3ccccc3Br)n2C2OC(CO)C(O)C2O)c(=O)[nH]1 (stereo unspecified)	21.7	-0.5	86.4*	329.7
CCOC(=O)N1CCN(Cc2ccc(O)c3ncccc23)CC1	30.7	0.3	5.9	273.5
Cc1ccc(C)c(S(=O)(=O)N2CCN(Cc3ccc(O)c4ncccc34)CC2)c1	23.2	28.9*	-0.8	-18.2
